About 13,000 (27%) of roughly 48,000 compounds showed an effect of 50% or more. Some of the results follow.

Data on 106 compounds can be found in ChEMBL document CHEMBL3988442, “University of Dundee, Small-Polar-MMV Screening Library” (2021).

The subject of the experiment is Wolbachia pipientis. Briefly: Anti-Wolbachia Cell-Based Screen. Also noted: scale not given: in the data most compounds retested in dose-response had high values. The class given is functional. The settings on record: 5 µM.
Consider `Cc1csc(CNc2cccc(OCCN3CCCC3)c2)n1`, for which the “Percent Effect” value is -3.385%.

Consider `CC(=O)c1cccc(NC(=O)C2CN(S(=O)(=O)C3CC3)C2)c1`, for which the “Percent Effect” value is given as 8.617%.

As to `COc1nccnc1N1CCN(Cc2ccc3c(c2)OCO3)C(=O)C1`, the “Percent Effect” value is recorded as -4.11%. Under `CCN(CC)C(CNCc1cc(F)cc(F)c1)c1ccco1` (stereo unspecified) stands 4.253%; under `O=C(c1cc(F)ccc1F)C1CCN(C(=O)c2ccc(=O)[nH]n2)CC1`, 6.401%. Under `Cc1cc(C)n2c(CCCNS(=O)(=O)c3cccs3)nnc2n1` stands 99.96%; under `COc1ccc(CNc2ncc(-c3cc(C)no3)c(C(C)C)n2)cc1`, 97.64%; under `Cc1[nH]c2ccccc2c1-c1ccnc(NC[C@H](O)CO)n1`, 2.314%.

On to `CN(Cc1ccco1)C(=O)CN1CCN(C)c2ccccc2C1`, for which the “Percent Effect” value is listed as -2.251%.

Consider `CN1CC(=O)c2sc(NCCc3ccccc3)nc2C1`, for which the “Percent Effect” value is 91.14%. For `CCn1cnnc1CNC(=O)CCC(=O)c1ccc2c(c1)OCCO2`, the “Percent Effect” value is 5.212%.

In the case of `CCS(=O)(=O)NC1CCCN(Cc2ccn(C)c(=O)c2)C1` (stereo unspecified), the “Percent Effect” value is given as 5.979%. As to `COCCNC(=O)c1cnc(C)nc1C`, the “Percent Effect” value is listed as -12.85%. The figure for `NC(=O)C1CCN(S(=O)(=O)c2cnn(-c3ccccc3)c2)C1` (stereo unspecified) is -1.203%; for `Nc1nc(SCc2ccc3c(c2)OCO3)ns1` it is 92.69%; for `NC(=O)C1CCN(C(=O)c2cccc(CN3CCOCC3)c2)CC1` it is -12.72%.

As for `Cc1cnn(CC2CN(CC(=O)N(C)c3nccs3)CCO2)c1` (stereo unspecified), the “Percent Effect” value is on record as 4.22%.

As for `CC1c2ncc(Cn3cncn3)n2CCN1C(=O)Cc1cccs1` (stereo unspecified), the “Percent Effect” value is reported as -8.694%. The figure for `CCN(CC(=O)Nc1cc(C(C)(C)C)no1)Cc1ccc(Cl)s1` is 1.082%. Under `Cc1nn(CC(C)C)c(N(C)C)c1CNCCC(=O)NC(C)C` stands -6.967%; under `Cc1ccc(S(=O)(=O)NCC(C)(C)N)c(F)c1.Cl`, 102.6%. Under `Cc1cn(-c2ccccc2)nc1NS(=O)(=O)c1cccc(C(=O)O)c1` stands 12.37%; under `Cc1nc(C2CCCN2C(=O)CCCOc2ccccc2C)no1` (stereo unspecified), 3.026%; under `Cc1cccc(-c2nnc(C(C)N3CCn4c(C)nnc4C3)o2)c1` (stereo unspecified), 3.143%.

Take `O=C(O)C(F)(F)F.O=C(c1ccc2ccc(N3CCN(CC4CC4)CC3)n2c1)N1CCCO1`: the “Percent Effect” value is -6.167%. Take `COC(=O)c1cc(NCC(=O)NC(N)=O)cc(C(F)(F)F)c1`: the “Percent Effect” value is recorded as 4.503%. Consider `CN(C(=O)CNc1ccc(C#N)cc1)C1CCCCC1`, for which the “Percent Effect” value is -20.31%. For the compound `Cn1cc(-c2cnc3n2CCC32CCN(S(C)(=O)=O)CC2)cn1`, the “Percent Effect” value is reported as 7.243%.

In the case of `CN(C)S(=O)(=O)N1CCCC(c2cccc(Cc3ccc(F)cc3)n2)C1` (stereo unspecified), the “Percent Effect” value turned out to be 101%. Under `O=C(C1CC1)N1CCCC(c2nc(O)cc(-c3ccncc3)n2)C1` (stereo unspecified) stands 87.21%; under `CC(CCCC(C)(C)O)Nc1ccc(-c2nccn2C)nn1` (stereo unspecified), 6.201%; under `CCc1nnc2n1CCN(Cc1csc(-c3ccc(C)o3)n1)C2`, -1.199%. Under `c1cc(C2CCN(Cc3ccc4c(c3)OCO4)CC2)ccn1` stands 106.9%; under `O=C(NCCNS(=O)(=O)c1cc(F)cc(F)c1)c1ccoc1`, 3.11%. The figure for `CNC(=O)NCCc1csc2ccccc12` is -2.127%.

For the compound `Cc1c[nH]c(CN2CCC3(CCCN(Cc4ccc(F)c(F)c4)C3)C2)n1` (stereo unspecified), the “Percent Effect” value is -10.55%. Under `CN1CCC(NC(=O)Cc2csc(C(C)(C)C)n2)CC1` stands -5.316%; under `Cc1nccc(N[C@H]2CN(CCC(=O)NC3CCCC3)C[C@@H]2C2CC2)n1`, -19.22%; under `Cc1ccnc(C(NC(=O)c2sc(C)nc2C)C2CC2)n1` (stereo unspecified), -13.48%. With `COCCC(=O)N1CCN(CCN(C)C)c2ncccc2C1`, the “Percent Effect” value is 4.239%. Under `CN(C)CC(=O)N1CCCC2(CCC(=O)N(CCc3c[nH]cn3)C2)C1` (stereo unspecified) stands 10.28%.

As to `NC(=O)c1cc(NC(=O)N2CCCCCC2)ccc1F`, the “Percent Effect” value is -15.41%. For the compound `COc1ccccc1CNC(C)c1ccc2[nH]c(=O)[nH]c2c1` (stereo unspecified), the “Percent Effect” value stood at 98.3%. In the case of `CCOC1CC2(CCN(C(=O)COC)CC2)c2cc(F)ccc21` (stereo unspecified), the “Percent Effect” value came out at -4.976%.

In the case of `CC(C)c1n[nH]c(C2CN(C(=O)CCn3ccccc3=O)CCO2)n1` (stereo unspecified), the “Percent Effect” value amounted to 2.958%.

As to `Cc1noc([C@@H]2CC[C@@H]3[C@@H](CCN3S(=O)(=O)C3CC3)O2)n1`, the “Percent Effect” value is -8.52%. On to `Cc1cc(CN2CCC(O)(Cn3ccc4ncccc43)CC2)c(C)s1`, for which the “Percent Effect” value came out at 75.84%. The figure for `Cc1ncsc1C(=O)N1CCc2[nH]nc(-c3ccc4c(c3)OCO4)c2C1` is -9.39%; for `O=C1N(c2ccc(F)cc2)Cc2n[nH]c(=O)n21` it is 2.178%. The figure for `Cn1ncc2c(=O)[nH]c(CN3CCCC3CCc3ccccc3)nc21` (stereo unspecified) is 94.92%. As for `COc1ncccc1NC(=O)NC1CCCN(c2ncccn2)C1` (stereo unspecified), the “Percent Effect” value is given as 123%. As to `Cc1cc(NC(=O)CN(C)CC2CCCN2c2cccnn2)n(C)n1` (stereo unspecified), the “Percent Effect” value is -5.162%.

As to `Cn1cc2ncn(CCCOc3cccnc3)c(=O)c2n1`, the “Percent Effect” value is -2.569%. Under `CC(C)n1ncc2c1NC(=O)C(C#N)C21CCCC1` (stereo unspecified) stands 15.91%; under `O=C(C1CCOCC1)N1C[C@H]2CC[C@@H]1CN(C1Cc3ccccc3C1)C2`, 13.64%; under `COc1cc(OC)cc(C2NC(=O)CN2Cc2ccc(Br)cc2)c1` (stereo unspecified), 85.78%. The figure for `CCN1CC2(CCN(CC3CCCO3)CC2)OC1=O` (stereo unspecified) is -23.86%; for `Cc1cc(C(=O)N2CCc3ncnc(-c4cnn(C)c4)c3CC2)no1` it is 110.1%. As to `CCCc1nccn1-c1ccncc1`, the “Percent Effect” value is 13.78%. The figure for `Cc1cncc(C2CCCN(CC3CCC3)C2)n1` (stereo unspecified) is 105.7%. The figure for `CNC(=O)Nc1cnc2cc(Cl)ccc2c1O` is 96.42%. Take `COc1ccc(CN(C(=O)C2CCCS2)c2ccncc2)cc1` (stereo unspecified): the “Percent Effect” value turned out to be -11.82%. Consider `Cc1nnc(CN(C)CC2(O)CCCN(CCC3CCCCC3)C2=O)o1` (stereo unspecified), for which the “Percent Effect” value was -32.48%. The figure for `CCN1CC2(CNCCN(C(=O)Nc3ccccc3)C2)CC1=O.O=C(O)C(F)(F)F` (stereo unspecified) is -17.66%. `CNC(=O)[C@@H]1[C@@H](c2ccccc2)CN2CCN(Cc3cc(C)no3)C[C@H]12`: the “Percent Effect” value stood at 101.2%. With `COc1cccc(OCC(=O)Nc2cc(C)cnc2OC)c1`, the “Percent Effect” value is on record as -3.039%. As for `COC(=O)CNC(=O)c1cccc(C(=O)N(C)c2ccccc2)c1`, the “Percent Effect” value was -13.83%. Regarding `CCSCCN1CCCN(S(C)(=O)=O)CC1`, the “Percent Effect” value is given as 101%.

`Cc1cc(C)c(CNC(=O)NCC(O)COc2ccccc2)c(=O)[nH]1` (stereo unspecified): the “Percent Effect” value was -7.857%. Consider `CNC(=O)[C@@H](CC(C)C)N1CCC[C@H]1C(=O)N(C)Cc1ccccc1.Cl`, for which the “Percent Effect” value came to 3.832%. In the case of `CC(C)c1cc(C(=O)N2CCc3ccccc3C2C(=O)O)nn1C` (stereo unspecified), the “Percent Effect” value is listed as 7.9%. For the compound `Cc1cnc(NC(=O)c2cccc(CN(C)Cc3snnc3C)c2)s1`, the “Percent Effect” value is reported as -4.019%. Regarding `Cc1nc(CCCNC(=O)Nc2ccc(F)cc2F)n[nH]1`, the “Percent Effect” value turned out to be 105.4%.

As for `CCc1ccc(-c2ncc3c(n2)N(C)CCN(CCN(C)C)C3=O)cc1`, the “Percent Effect” value came to 95.82%. Regarding `O=C(CN1CCN(CCO)CC1)NCc1ccc(Cl)s1`, the “Percent Effect” value is -5.807%.

For the compound `CC(C)NC(=O)CCN1CCC(C(=O)c2cc(F)ccc2F)CC1`, the “Percent Effect” value was -38.81%. For the compound `CCOc1ncccc1C(=O)NC1CC(=O)N(CC(F)(F)F)C1` (stereo unspecified), the “Percent Effect” value is -4.406%. In the case of `Cc1ccc(NCCCNC(=O)C2CC3(CCNCC3)CN2C)nc1` (stereo unspecified), the “Percent Effect” value is recorded as -3.217%. Regarding `Cl.Cn1nc(C2CCCN(Cc3cc(F)ccc3F)C2)c2nccnc21` (stereo unspecified), the “Percent Effect” value is 109%. Turning to `Cc1nc(N)ncc1C(=O)N1CCCC(CCc2ccc(F)c(F)c2)C1` (stereo unspecified), the “Percent Effect” value is 95.78%. As to `CC1=Nc2c(c(=O)[nH]n2C2CCCC2)C(c2ccc(C(=O)O)cc2)S1` (stereo unspecified), the “Percent Effect” value is reported as 117.5%. The figure for `CS(=O)(=O)CCCSCc1cc(F)cc(Br)c1` is -17.62%; for `Oc1nnc(-c2cccs2)c2sc(N3CCCC3)nc12` it is -2.433%. Under `CCn1cc(NC(=O)NC(CO)Cc2c[nH]c3ccccc23)cn1` (stereo unspecified) stands -9.205%; under `Cn1ccc(C(=O)N2CCCC(Cc3cccc4ncccc34)C2)n1` (stereo unspecified), -23.19%. For `Cc1nn(C)c(N(C)C)c1CNC(C)COc1ccccc1F` (stereo unspecified), the “Percent Effect” value worked out at 101.5%. The figure for `O=C(Cc1ccon1)NC1CCCN(c2ccccc2F)C1=O` (stereo unspecified) is 99.65%; for `CC(C)OC(=O)c1ccc(Cl)c(NC(=O)NCCN2CCOCC2)c1` it is -2.134%; for `COCCC(=O)N1CCCC1c1csc(Nc2ccccn2)n1` (stereo unspecified) it is 105.2%. The figure for `Cn1c(CCNC(=O)CC[C@@H]2CCCN3CCCC[C@H]23)n[nH]c1=O` is -0.3828%.

Turning to `CS(=O)(=O)NC1CCN(C(=O)c2cc3ccccc3s2)C1` (stereo unspecified), the “Percent Effect” value is on record as -26.49%. Under `CCCc1cc(=O)n(CC(=O)NC(C)C)c(-n2nc(C)cc2C)n1` stands 152.6%; under `O=C(c1cccc(CNS(=O)(=O)c2ccccc2F)c1)N1CCCC1`, 1.767%. `CC(C)C(NC(=O)c1nc(N2CCOCC2)ncc1Cl)c1cccs1` (stereo unspecified): the “Percent Effect” value is 8.573%. The figure for `COc1ccc(C(C)=O)c(OCC(=O)NC(C)c2ccc(F)cc2)c1` (stereo unspecified) is 9.317%; for `CC(C)NC(=O)C[C@@H]1CCNC[C@@H]1Cc1cc(-c2ccccc2)on1` it is 3.733%. Under `O=C(NC1CC1)N1CCCC2(CCCCN2)C1.O=C(O)C(F)(F)F` (stereo unspecified) stands -8.648%; under `CC(=O)N1CCCN(C(=O)NCCCNS(C)(=O)=O)CC1`, -1.689%. Under `CNC(=O)C1CN(C(C)C)CCN1c1nc(C)cc(C)n1` (stereo unspecified) stands 92.65%; under `CCOCC1CN(C(=O)c2cccs2)Cc2cnn(CC3CC3)c21` (stereo unspecified), 108.8%; under `Cc1cc(C)n(CC(=O)N2CCC(NS(C)(=O)=O)CC2)n1`, -12.4%. Take `CC(=O)N1CCCC1c1cncc(Oc2ccc(F)cc2)n1` (stereo unspecified): the “Percent Effect” value is on record as 97.95%.

Regarding `COCC(=O)N1CCC2(CC1)CC(COC)N(Cc1ccccn1)C2.O=C(O)C(F)(F)F` (stereo unspecified), the “Percent Effect” value is on record as 100.7%. The figure for `Cc1ccc(CS(=O)(=O)N2Cc3c(CN(C)C)nn(C)c3C2)cc1.O=C(O)C(F)(F)F` is 96.76%; for `O=C1N(Cc2cccc(F)c2F)CCCC1(O)CNCc1ccccc1` (stereo unspecified) it is 16.03%. The figure for `O=C(NCCCO)Nc1cnc2cc(Cl)ccc2c1O` is 96.93%.
